High-throughput results deposited in PubChem BioAssay by National Center for Advancing Translational Sciences (NCATS).
Compounds with a hit are over-represented: about 3.9% of the library has one in this group of screens.
VDR inh: blocks the human vitamin D receptor | P11473 | VDR-SRC2-3 peptide fluorescence polarization, 2 h | Potency, µM, usual class: inhibitors | 0.93% of 400,000 active | AID 504847
Target sequence (P11473 whole entry, looked up): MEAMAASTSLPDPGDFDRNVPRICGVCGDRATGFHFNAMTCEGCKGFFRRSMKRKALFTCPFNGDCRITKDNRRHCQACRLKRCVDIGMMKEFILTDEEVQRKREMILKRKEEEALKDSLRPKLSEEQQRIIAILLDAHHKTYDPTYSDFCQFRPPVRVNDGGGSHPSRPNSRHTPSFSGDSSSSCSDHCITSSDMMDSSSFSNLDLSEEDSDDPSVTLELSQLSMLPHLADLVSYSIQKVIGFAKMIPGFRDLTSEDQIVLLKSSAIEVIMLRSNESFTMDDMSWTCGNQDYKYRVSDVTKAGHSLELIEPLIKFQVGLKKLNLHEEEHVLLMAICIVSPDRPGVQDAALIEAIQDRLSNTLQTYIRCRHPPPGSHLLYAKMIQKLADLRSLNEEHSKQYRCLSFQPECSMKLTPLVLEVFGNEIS
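The screen uses fluorescence polarization to detect compounds that interfere with recruitment of the SRC2-3 coactivator peptide to VDR; plates are read after 2 h at room temperature.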
PLK1 PBD inh: blocks phosphopeptide binding to human PLK1 polo-box domain | P53350 | Plk1 PBD binding of FITC phosphopeptide, fluorescence polarization | Potency, µM, actives largely listed as inhibitors | 2.8% of 360,000 active; also: series mostly up to about 57 µM; nearly all actives have a fitted effect of over 65% in size
BRCA1 expr up: activators of BRCA1 expression. Potency, µM (series often up to 46.1 µM), actives largely listed as activators. 1.1% of 380,000 active. AID 624202. MCF7-BRCA1-FFLuc reporter, luminescence, 48 h; response scale: scaled: vehicle 0%, 10 µM genistein 100%; also: nearly all actives have a fitted effect of over 80% in size
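Luminescence from a BRCA1-driven firefly luciferase in MCF7 cells was read after 48 h compound exposure at 37 C. Data normalized against DMSO and a 10microM genistein activation control, then curve-fitted across the titration.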
Tb PFK block: inhibitors of T. brucei phosphofructokinase | O15648 | T. brucei PFK, ADP-Glo luminescence | Potency, µM (doses to about 57.5 µM), hits mostly inhibitors | 0.17% of 330,000 active | AID 485367; also: nearly all actives have a fitted effect of over 60% in size
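PFK 1.25 nM, F6P 0.5 mM, ATP 0.1 mM, 0.1 M TEA pH 8.0, 5 mM MgCl2, 0.01% Tween20, 0.1% BSA; 45 min RT. ADP-Glo readout. qHTS titration up to 57 uM; curves fitted, compounds curve-classed.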
Large screens that a line does not name were inactive; ! = not active in a repeat. Calls follow the shape of the dose curve; as a rule, active = well fitted curve in the direction sought with a large enough effect; inconclusive = small, poorly fitted or top-dose-only effect, or another doubt; inactive = no such curve, though single readings can be large; an effect the other way counts as inactive or inconclusive.

O=c1oc2cc(O)ccc2cc1-c1nc2c(s1)CCc1ccccc1-2	PLK1 PBD inh 3.77µM
CCCCCCCCNCCS(=O)(=O)NN1CCOCC1	PLK1 PBD inh 7.5µM
NC(=O)c1cc2ccc(O)cc2oc1=NCc1ccccc1	PLK1 PBD inh 12µM
COc1cccc(N2CCN(C(=O)C3CCN(S(=O)(=O)c4c(C)noc4C)CC3)CC2)c1	none (no result: PLK1 PBD inh, Tb PFK block)
O=C(NC(=S)Nc1ccc2c(c1)OCO2)c1ccc(Cl)cc1	BRCA1 expr up 6.3µM
CCCCN1C(=O)CN(C2CCCCCC2)C(=O)C1c1ccc(OC(C)C)c(OC)c1 (stereo not given)	none (no result: PLK1 PBD inh, BRCA1 expr up, Tb PFK block)
COc1cc(C(=O)NNC(=S)Nc2ccc(S(N)(=O)=O)cc2)cc(OC)c1OC	PLK1 PBD inh 6.7µM
COc1ccc(C2/C=C\CN(CC3CC3)C(Cc3ccccc3)C(=O)N2Cc2ccc(F)cc2)cc1 (stereo not given)	none (no result: PLK1 PBD inh, BRCA1 expr up, Tb PFK block)
CCCCCCc1cc2cc(C(=O)NC)c(=N)oc2cc1O	PLK1 PBD inh 3.4µM
CCOC(=O)c1cc(CC)sc1NC(=O)c1ccc2c(c1)OCCO2	PLK1 PBD inh 21µM
O=C(CCC1CCCC1)N1CCN(C(=O)c2ccco2)CC1	PLK1 PBD inh 23.8µM
O=C(CSc1nnc(CN2CCOCC2)n1-c1ccccc1)N1CCc2ccccc21	none
Cc1nn(C)c(C)c1NC(=O)c1ccc(Cl)cc1	PLK1 PBD inh 29.9µM
Cc1cc(C(=O)NNC(=O)/C=C/c2ccco2)c(C)o1	VDR inh inconclusive, PLK1 PBD inh 23.8µM
COc1cccc(C2CC(=O)N3CN(c4ccccc4F)CSC3=C2C#N)c1 (stereo not given)	VDR inh 44.7µM
CC(C)CCN1C(=O)c2ccc(C(=O)Nc3cc(C(=O)O)cc(C(=O)O)c3)cc2C1=O	none
Cc1cc(C)c(NC(=O)c2sc3nc(C)[nH]c(=O)c3c2C)c(C)c1	none (no result: VDR inh, PLK1 PBD inh, BRCA1 expr up)
Nc1ccc(-n2nc3ccccc3n2)cc1	none (no result: Tb PFK block)
CN(C)CCOC(=O)c1ccc2[nH]c3c(c2c1)CSCC3	PLK1 PBD inh 30µM
CCCCCCc1nc2c(=O)[nH]c3ccccc3c2o1	none
COc1cc(C(=O)Oc2ccc3c(OC)c4ccoc4nc3c2OC)cc(OC)c1OC	none (no result: PLK1 PBD inh, BRCA1 expr up, Tb PFK block)
Nc1ccc2oc(-c3ccccc3Cl)cc(=O)c2c1O	BRCA1 expr up 7.1µM
CC1=C(C(=O)Nc2ccccc2C)C(c2sccc2C)n2ncnc2N1 (stereo not given)	none (no result: PLK1 PBD inh, Tb PFK block)
CC1(C)Cc2c(sc(NC(=O)C(=O)NCCCN3CCOCC3)c2C#N)CO1	PLK1 PBD inh 12µM, Tb PFK block inconclusive
CCOC(=O)C1=C(C)N=c2s/c(=C\c3ccc(OCC(=O)O)cc3)c(=O)n2C1c1ccc(OC(C)C)cc1 (stereo not given)	VDR inh 50µM, PLK1 PBD inh 24µM
O=C(NC1CC(=O)N(c2ccc(Cl)cc2)C1)c1cccs1 (stereo not given)	none (no result: PLK1 PBD inh, BRCA1 expr up, Tb PFK block)
CCOC(=O)c1c(-c2ccc3ccccc3c2)csc1NC(=O)CCCC(=O)O	PLK1 PBD inh 23.8µM
CC(C)Cn1nc(NC(=O)C2CCCO2)c2cc3ccccc3nc21 (stereo not given)	PLK1 PBD inh 30µM
CCN(CC)S(=O)(=O)c1ccc(OCCNS(C)(=O)=O)cc1	VDR inh 28.2µM, PLK1 PBD inh 2.99µM
O=C(O)CSc1sc(=S)sc1SCC(=O)O	PLK1 PBD inh 27µM
CC1CSc2nc3sc4c(c3c(=O)n21)CCCC4 (stereo not given)	PLK1 PBD inh inconclusive
CSc1ccc(/C=N/n2c(C)cc(C)cc2=O)cc1	BRCA1 expr up 10µM
Cc1ccc2nc(SCC(=O)N(CC(C)C)c3c(N)n(CC(C)C)c(=O)[nH]c3=O)[nH]c2c1	none
CCOC(=O)c1ccc(COC(=O)c2ccc3c(c2)-c2ccccc2C3=O)cc1	VDR inh inconclusive
CN1C(c2ccc(F)cc2)=CS/C1=C(/C#N)c1nnc(N2CCOCC2)n1-c1ccccc1	none
Cc1cc(Cl)ccc1OCC(=O)Nc1cccc(-c2nc3ccccc3o2)c1	none (no result: VDR inh, PLK1 PBD inh, Tb PFK block)
COc1ccc(-c2nc3ccccc3c(=O)n2NC(=S)N(C)C)cc1	VDR inh 35µM, PLK1 PBD inh 4.7µM
Cc1ccc2ccccc2c1C(O)c1ncc(-c2cccc(F)c2)[nH]1 (stereo not given)	none (no result: VDR inh, Tb PFK block)
CC(C)CNC(=O)c1cccc(C(=O)NCC(C)C)c1	none
COc1cc(CNC(=O)C2CC(O)CN2C(=O)Nc2ccccc2)cc(OC)c1OC (stereo not given)	none (no result: VDR inh, Tb PFK block)
CC(NC(=O)COC(=O)Cc1ccc(Cl)cc1)c1ccccc1 (stereo not given)	none
CC(=O)c1ccc(NC(=O)CCCC(=O)c2ccccc2)cc1	none
COc1ccc(-c2cc(C(=O)N3CCCCC3C)no2)cc1OC (stereo not given)	none (no result: PLK1 PBD inh, BRCA1 expr up, Tb PFK block)
CC1CCCCN1C(=O)c1cc(-c2ccc(Cl)c(Cl)c2)on1 (stereo not given)	BRCA1 expr up 5.6µM
O=C(Nc1cccnc1)c1ccccc1F	PLK1 PBD inh inconclusive
NC(=NCc1ccco1)NC(=O)c1ccc(Cl)cc1	BRCA1 expr up 11µM
COc1ccc(C)cc1S(=O)(=O)N1CCCCCC1	none
COc1ccc(NC(=S)N2CCC(c3ccc(C)cc3)C2)cc1 (stereo not given)	none
CC(C)Oc1ccc(CNC(=O)C2CCN(C(=O)N3CCOc4ccc(Cl)cc43)CC2)cc1	none (no result: PLK1 PBD inh, BRCA1 expr up, Tb PFK block)
COc1ccc(CN2CCNC(=O)C2CC(=O)NC2CCCC2)c(C)c1C (stereo not given)	VDR inh inconclusive, PLK1 PBD inh 9.5µM
Cn1c(=O)c(N)c2c3c(c(Br)ccc31)C(=O)c1ccccc1-2	PLK1 PBD inh 0.597µM
COc1ccc(N2C(=O)[C@H]3CCC=C[C@H]3[C@@H]2c2ccccc2Br)cc1	VDR inh inconclusive
O=[N+]([O-])c1ccc2[nH]c3nc4ccccc4nc3c2c1	none
Nc1nc(-c2cccs2)cs1	none
CC(C)n1cnc2cc(NCc3ccco3)ccc21	BRCA1 expr up 10µM
O=C(CCc1ccccc1)Nc1cccc([N+](=O)[O-])c1	none
Cc1cccc(CN(Nc2ccccc2)c2ccccc2)n1	none (no result: VDR inh, Tb PFK block)
Cc1ccc(Cl)cc1N1CCN(C(=O)CCS(=O)(=O)c2cc(Br)cc3c2N(C(=O)C2CC2)CC3)CC1	none (no result: PLK1 PBD inh, BRCA1 expr up, Tb PFK block)
Cc1cc(NC(=O)/C=C/c2ccccc2)no1	BRCA1 expr up inconclusive
CCOC(=O)c1ccc(N=NN(C)C)cc1	BRCA1 expr up 12.6µM
COc1ccc(OC)c(/C=C/c2c3ccccc3cc[n+]2C)c1	none (no result: VDR inh, PLK1 PBD inh, Tb PFK block)
COc1ccc(C(=O)Nc2cc3c(oc2=O)CCCC3=O)cc1	none
CCOc1ccc2nc3cc(N)ccc3c(N)c2c1	VDR inh 13µM (no result: PLK1 PBD inh, BRCA1 expr up, Tb PFK block)
O=C(CN1C(=O)/C(=C/c2ccco2)SC1=S)NC1CCS(=O)(=O)C1 (stereo not given)	PLK1 PBD inh 29.9µM, Tb PFK block inconclusive
COc1cc(CN2CCN(c3ccccc3F)CC2)c([N+](=O)[O-])cc1OC	PLK1 PBD inh 26.7µM
Cc1ccc(NC(=O)N2CCC(c3ccccc3)C2)cc1C (stereo not given)	BRCA1 expr up 2.8µM
COc1cccc(OCCNCc2ccccc2)c1	VDR inh inconclusive, PLK1 PBD inh 17µM
